Results reported in paper PMC11006913.

Assays:
Test in all cases: PBM; 200 nM protein, PBS
Conditions in all cases: dsDNA, one strand shown
[1] = molecular target: HESX1 (Homo sapiens, UniProt Q9UBX0 95-180, R165K)
[2] = molecular target: HESX1 (Homo sapiens, UniProt Q9UBX0 95-180)
[3] = molecular target: HESX1 (Homo sapiens, UniProt Q9UBX0 95-180, R109Q)
[4] = molecular target: HESX1 (Homo sapiens, UniProt Q9UBX0 95-180, P111T)
[5] = molecular target: HESX1 (Homo sapiens, UniProt Q9UBX0 95-180, F115L)
Chain of HESX1 (Homo sapiens, UniProt Q9UBX0 95-180, F115L) (Q9UBX0 95-180 F115L): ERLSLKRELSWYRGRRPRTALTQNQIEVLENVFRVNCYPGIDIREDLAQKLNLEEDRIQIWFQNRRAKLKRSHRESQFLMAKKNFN

[6] = molecular target: PROP1 (Homo sapiens, UniProt O75360 56-141)
Chain of PROP1 (Homo sapiens, UniProt O75360 56-141) (O75360 56-141): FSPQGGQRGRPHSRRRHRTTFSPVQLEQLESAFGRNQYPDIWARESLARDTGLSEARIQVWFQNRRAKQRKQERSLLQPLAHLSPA

[7] = molecular target: PROP1 (Homo sapiens, UniProt O75360 56-141, R99H)
Chain of PROP1 (Homo sapiens, UniProt O75360 56-141, R99H) (O75360 56-141 R99H): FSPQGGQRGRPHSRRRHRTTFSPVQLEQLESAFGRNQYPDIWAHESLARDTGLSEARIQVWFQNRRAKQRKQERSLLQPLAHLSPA

[8] = molecular target: PROP1 (Homo sapiens, UniProt O75360 56-141, F88S)
Chain of PROP1 (Homo sapiens, UniProt O75360 56-141, F88S) (O75360 56-141 F88S): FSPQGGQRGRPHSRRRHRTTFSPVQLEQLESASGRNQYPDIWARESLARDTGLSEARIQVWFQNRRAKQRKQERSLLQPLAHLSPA

[9] = molecular target: ALX1 (Homo sapiens, UniProt Q15699 118-204, L144V)
Chain of ALX1 (Homo sapiens, UniProt Q15699 118-204, L144V) (Q15699 118-204 L144V): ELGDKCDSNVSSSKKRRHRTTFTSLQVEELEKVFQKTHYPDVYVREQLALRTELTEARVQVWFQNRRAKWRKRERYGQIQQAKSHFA

[10] = molecular target: ALX1 (Homo sapiens, UniProt Q15699 118-204, L144R)
Chain of ALX1 (Homo sapiens, UniProt Q15699 118-204, L144R) (Q15699 118-204 L144R): as the sequence (Q15699 118-204 L144V) above, with V27R counted along it

[11] = molecular target: ALX1 (Homo sapiens, UniProt Q15699 118-204)
Chain of ALX1 (Homo sapiens, UniProt Q15699 118-204) (Q15699 118-204): as the sequence (Q15699 118-204 L144V) above, with V27L counted along it

[12] = molecular target: ALX3 (Homo sapiens, UniProt O95076 139-225, L168Q)
Chain of ALX3 (O95076 139-225 L168Q): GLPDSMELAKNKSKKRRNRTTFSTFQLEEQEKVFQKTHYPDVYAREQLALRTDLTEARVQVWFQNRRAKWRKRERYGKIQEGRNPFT

Chain of HESX1 (Homo sapiens, UniProt Q9UBX0 95-180, R109Q) (Q9UBX0 95-180 R109Q): as the sequence (Q9UBX0 95-180 F115L) above, with R15Q, L21F counted along it
Chain of HESX1 (Homo sapiens, UniProt Q9UBX0 95-180, R165K) (Q9UBX0 95-180 R165K): as the sequence (Q9UBX0 95-180 F115L) above, with L21F, R71K counted along it
Chain of HESX1 (Homo sapiens, UniProt Q9UBX0 95-180, P111T) (Q9UBX0 95-180 P111T): as the sequence (Q9UBX0 95-180 F115L) above, with P17T, L21F counted along it
Chain of HESX1 (Homo sapiens, UniProt Q9UBX0 95-180) (Q9UBX0 95-180): as the sequence (Q9UBX0 95-180 F115L) above, with L21F counted along it

| Sequence | binding signal [1] | binding signal [2] | binding signal [3] | binding signal [4] | binding signal [5] | binding signal [6] | binding signal [7] | binding signal [8] | binding signal [9] | binding signal [10] | binding signal [11] | binding signal [12] |
| --- | --- | --- | --- | --- | --- | --- | --- | --- | --- | --- | --- | --- |
| GAGCTGGC | 6.31 upbm affinity estimate (log intensity, higher = more binding, comparable within an allelic series) | 6.3 upbm affinity estimate (log intensity, higher = more binding, comparable within an allelic series) | 6.49 upbm affinity estimate (log intensity, higher = more binding, comparable within an allelic series) | 6.25 upbm affinity estimate (log intensity, higher = more binding, comparable within an allelic series) | 6.47 upbm affinity estimate (log intensity, higher = more binding, comparable within an allelic series) |  |  |  |  |  |  |  |
| CGCACGCC | 6.51 upbm affinity estimate (log intensity, higher = more binding, comparable within an allelic series) | 6.47 upbm affinity estimate (log intensity, higher = more binding, comparable within an allelic series) | 6.54 upbm affinity estimate (log intensity, higher = more binding, comparable within an allelic series) | 6.43 upbm affinity estimate (log intensity, higher = more binding, comparable within an allelic series) | 6.48 upbm affinity estimate (log intensity, higher = more binding, comparable within an allelic series) | 6.43 upbm affinity estimate (log intensity, higher = more binding, comparable within an allelic series) | 6.77 upbm affinity estimate (log intensity, higher = more binding, comparable within an allelic series) | 6.63 upbm affinity estimate (log intensity, higher = more binding, comparable within an allelic series) |  |  |  |  |
| GCAGGCGC | 6.11 upbm affinity estimate (log intensity, higher = more binding, comparable within an allelic series) | 5.98 upbm affinity estimate (log intensity, higher = more binding, comparable within an allelic series) | 6.31 upbm affinity estimate (log intensity, higher = more binding, comparable within an allelic series) | 6.16 upbm affinity estimate (log intensity, higher = more binding, comparable within an allelic series) | 6.37 upbm affinity estimate (log intensity, higher = more binding, comparable within an allelic series) |  |  |  | 5.82 upbm affinity estimate (log intensity, higher = more binding, comparable within an allelic series) | 5.84 upbm affinity estimate (log intensity, higher = more binding, comparable within an allelic series) | 5.72 upbm affinity estimate (log intensity, higher = more binding, comparable within an allelic series) |  |
| TCCCCCCA | 6.55 upbm affinity estimate (log intensity, higher = more binding, comparable within an allelic series) | 6.5 upbm affinity estimate (log intensity, higher = more binding, comparable within an allelic series) | 6.55 upbm affinity estimate (log intensity, higher = more binding, comparable within an allelic series) | 6.52 upbm affinity estimate (log intensity, higher = more binding, comparable within an allelic series) | 6.55 upbm affinity estimate (log intensity, higher = more binding, comparable within an allelic series) |  |  |  |  |  |  |  |
| CCTAGCTC | 6.41 upbm affinity estimate (log intensity, higher = more binding, comparable within an allelic series) | 6.56 upbm affinity estimate (log intensity, higher = more binding, comparable within an allelic series) | 6.57 upbm affinity estimate (log intensity, higher = more binding, comparable within an allelic series) | 6.46 upbm affinity estimate (log intensity, higher = more binding, comparable within an allelic series) | 6.62 upbm affinity estimate (log intensity, higher = more binding, comparable within an allelic series) |  |  |  |  |  |  |  |
| CCGAGACC | 6.38 upbm affinity estimate (log intensity, higher = more binding, comparable within an allelic series) | 6.35 upbm affinity estimate (log intensity, higher = more binding, comparable within an allelic series) | 6.45 upbm affinity estimate (log intensity, higher = more binding, comparable within an allelic series) | 6.33 upbm affinity estimate (log intensity, higher = more binding, comparable within an allelic series) | 6.5 upbm affinity estimate (log intensity, higher = more binding, comparable within an allelic series) | 6.57 upbm affinity estimate (log intensity, higher = more binding, comparable within an allelic series) | 6.84 upbm affinity estimate (log intensity, higher = more binding, comparable within an allelic series) | 6.43 upbm affinity estimate (log intensity, higher = more binding, comparable within an allelic series) |  |  |  | 7.73 upbm affinity estimate (log intensity, higher = more binding, comparable within an allelic series) |
| CCGAGCCG | 6.36 upbm affinity estimate (log intensity, higher = more binding, comparable within an allelic series) | 6.14 upbm affinity estimate (log intensity, higher = more binding, comparable within an allelic series) | 6.38 upbm affinity estimate (log intensity, higher = more binding, comparable within an allelic series) | 6.22 upbm affinity estimate (log intensity, higher = more binding, comparable within an allelic series) | 6.62 upbm affinity estimate (log intensity, higher = more binding, comparable within an allelic series) |  |  |  | 6.19 upbm affinity estimate (log intensity, higher = more binding, comparable within an allelic series) | 6.2 upbm affinity estimate (log intensity, higher = more binding, comparable within an allelic series) | 6.32 upbm affinity estimate (log intensity, higher = more binding, comparable within an allelic series) | 7.56 upbm affinity estimate (log intensity, higher = more binding, comparable within an allelic series) |
| AGGGTCCC | 6.51 upbm affinity estimate (log intensity, higher = more binding, comparable within an allelic series) | 6.48 upbm affinity estimate (log intensity, higher = more binding, comparable within an allelic series) | 6.45 upbm affinity estimate (log intensity, higher = more binding, comparable within an allelic series) | 6.51 upbm affinity estimate (log intensity, higher = more binding, comparable within an allelic series) | 6.53 upbm affinity estimate (log intensity, higher = more binding, comparable within an allelic series) |  |  |  |  |  |  |  |
| AGGCCCGC | 6.43 upbm affinity estimate (log intensity, higher = more binding, comparable within an allelic series) | 6.37 upbm affinity estimate (log intensity, higher = more binding, comparable within an allelic series) | 6.38 upbm affinity estimate (log intensity, higher = more binding, comparable within an allelic series) | 6.39 upbm affinity estimate (log intensity, higher = more binding, comparable within an allelic series) | 6.43 upbm affinity estimate (log intensity, higher = more binding, comparable within an allelic series) |  |  |  |  |  |  |  |
| AGAGCGCG | 6.51 upbm affinity estimate (log intensity, higher = more binding, comparable within an allelic series) | 6.38 upbm affinity estimate (log intensity, higher = more binding, comparable within an allelic series) | 6.56 upbm affinity estimate (log intensity, higher = more binding, comparable within an allelic series) | 6.61 upbm affinity estimate (log intensity, higher = more binding, comparable within an allelic series) | 6.46 upbm affinity estimate (log intensity, higher = more binding, comparable within an allelic series) |  |  |  |  |  |  |  |
| ACGCTGCG | 6.32 upbm affinity estimate (log intensity, higher = more binding, comparable within an allelic series) | 6.32 upbm affinity estimate (log intensity, higher = more binding, comparable within an allelic series) | 6.51 upbm affinity estimate (log intensity, higher = more binding, comparable within an allelic series) | 6.42 upbm affinity estimate (log intensity, higher = more binding, comparable within an allelic series) | 6.51 upbm affinity estimate (log intensity, higher = more binding, comparable within an allelic series) |  |  |  | 6.28 upbm affinity estimate (log intensity, higher = more binding, comparable within an allelic series) | 6.23 upbm affinity estimate (log intensity, higher = more binding, comparable within an allelic series) | 6.21 upbm affinity estimate (log intensity, higher = more binding, comparable within an allelic series) |  |
